# Counter-ions that a name gives are not always drawn.
# Tests used:
# Test in all cases: Euclidean distance of Cell Painting phenotypic profile (signed KS, 77 features) to DMSO centroid (dimensionless distance); 5 or 10 uM (library dependent); higher = stronger phenotypic change vs DMSO (phenoactivity)
# Conditions in all cases: 48 h
# 786-O = test system: 786-O
# Outline: (§1)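 Harmony extracted 77 features from 20X confocal images (9 fields/well) of stained cells, scoring each as a signed Kolmogorov-Smirnov statistic against same-plate vehicle wells. The cells, five cancer lines and a healthy fibroblast line, had received library compounds for 48 h at 10 or 5 uM depending on library, with 0.1% DMSO final. Phenoactivity is the Euclidean distance from each plate-position-corrected, correlation-weighted, top-dose replicate-averaged profile to the median vehicle profile.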
# A549 = test system: A549
# Outline: as §1
# DU145 = test system: DU145
# Outline: as §1
# FB = test system: FB
# Outline: as §1
# HEPG2 = test system: HEPG2
# Outline: as §1
# OVCAR4 = test system: OVCAR4
# Outline: as §1
Compound,Euclidean distance (786-O),Euclidean distance (A549),Euclidean distance (DU145),Euclidean distance (FB),Euclidean distance (HEPG2),Euclidean distance (OVCAR4)
COC(=O)[C@@H]1[C@H]2C[C@H]3c4[nH]c5ccccc5c4CCN3C[C@@H]2CC[C@@H]1O [Yohimbine HCl],1.79,0.764,0.901,0.844,0.549,0.758
CC(=O)OCC1=C(C(=O)O)N2C(=O)[C@@H](NC(=O)CSc3ccncc3)[C@H]2SC1 [Cephapirin Benzathine],1.51,0.954,0.791,1.16,0.75,0.965
O=C1CCC(N2C(=O)c3ccccc3C2=O)C(=O)N1 (stereo not drawn) [Thalidomide],1.48,0.846,0.603,1.22,0.461,1.67
Nc1ccc(/N=N/c2ccccc2)c(N)n1 [Phenazopyridine HCl],1.22,0.654,0.961,1.04,1.07,0.739
Cc1nnc(SCC2=C(C(=O)O)N3C(=O)[C@@H](NC(=O)Cn4cc(Cl)c(=O)c(Cl)c4)[C@H]3SC2)s1 [Cefazedone],1.36,0.841,0.667,1.16,0.733,0.862
O=c1oc2ccccc2c(O)c1Cc1c(O)c2ccccc2oc1=O [Dicoumarol],0.633,0.618,0.712,0.872,0.701,0.783
C[C@H]1O[C@H](O[C@H]2[C@H](O)[C@@H](O)[C@@H](O[C@H]3[C@H](O)[C@@H](O)C(O)O[C@@H]3CO)O[C@@H]2CO)[C@H](O)[C@@H](O)[C@@H]1N[C@H]1C=C(CO)[C@@H](O)[C@H](O)[C@H]1O (stereo partly drawn) [Acarbose],1.5,1.91,1.47,1.59,0.847,1.46
CC1(C)S[C@@H]2[C@H](NC(=O)[C@H](NC(=O)N3CCN(S(C)(=O)=O)C3=O)c3ccccc3)C(=O)N2[C@H]1C(=O)O [Mezlocillin Sodium],1.2,0.987,1.43,1.15,1.72,0.751
O=c1ccc2cc3ccoc3cc2o1 [Psoralen],1.35,0.643,0.873,1.16,1.17,1.04
CCOC(=O)n1ccn(C)c1=S [Carbimazole],1.03,1.11,1.2,0.945,0.319,1.09
CSc1ccc(C(=O)/C=C/c2cc(C)c(OC(C)(C)C(=O)O)c(C)c2)cc1 [Elafibranor],1.24,1.28,0.801,1.43,0.747,0.978
Cc1ccc(Nc2nccc(N(C)c3ccc4c(C)n(C)nc4c3)n2)cc1S(N)(=O)=O,2.42,2.34,1.99,2.87,1.93,1.6
N#Cc1ccc([C@H]2CCc3cncn32)c(F)c1 [Osilodrostat (LCI699)],1.39,1.28,1.56,1.68,0.588,1.57
CCc1cc(Nc2nccc(-c3c(-c4ccc(OC)c(C(=O)Nc5c(F)cccc5F)c4)nc4ccccn34)n2)c(OC)cc1N1CCC(N2CCN(S(C)(=O)=O)CC2)CC1,1.24,1.6,1.12,0.954,1.11,1.26
CC(C)N1CCN(c2ccc(Nc3ncc4cc5n(c4n3)C3(CCCCC3)CNC5=O)nc2)CC1,3.19,1.63,2.41,3.71,2.1,2.34
N=C(N)c1ccc(OCCCCCOc2ccc(C(=N)N)cc2)cc1 [Pentamidine],1.54,2.11,1.64,0.958,2.12,1.65
Cc1ccc(NC(=O)c2ccc(CN3CCN(C)CC3)cc2)cc1Nc1nccc(-c2cccnc2)n1 [Imatinib (STI571)],1.85,1.68,1.9,2.04,1.78,1.48
Cc1cc(C)nc(NS(=O)(=O)c2ccc(N)cc2)n1 [Sulfamethazine Sodium Salt],0.877,0.792,0.732,0.878,0.494,1.38
N[C@@]1(C(=O)O)CS(=O)(=O)[C@H]2[C@H](C(=O)O)[C@H]21,0.494,1.32,0.671,0.749,0.743,0.75
Oc1c(Br)cc(Br)c2cccnc12 [Broxyquinoline],0.96,0.988,1.01,1.03,0.735,0.981
COc1cc(N)c(Cl)cc1C(=O)NC1CCN(CCCOc2ccc(F)cc2)CC1OC (stereo not drawn) [Cisapride hydrate],0.963,1.16,0.853,1.23,0.401,1.05
COc1ccc2[nH]c([S+]([O-])Cc3ncc(C)c(OC)c3C)nc2c1 (stereo not drawn) [Omeprazole],3.37,2.83,3.32,3.97,4.04,2.98
CCC1(c2c[nH]cn2)Cc2ccccc2C1 [Atipamezole],0.467,0.642,0.626,0.848,0.484,0.675
Nc1ccn(C[C@@H](CO)OCP(=O)(O)O)c(=O)n1 [Cidofovir],1.22,1.39,1.14,0.855,0.834,1.26

Compound,Euclidean distance (786-O),Euclidean distance (A549),Euclidean distance (DU145),Euclidean distance (FB),Euclidean distance (HEPG2),Euclidean distance (OVCAR4)
Nc1nc2ccc(OC(F)(F)F)cc2s1 [Riluzole],1.03,0.891,2.58,1.3,0.688,0.739
COc1ccccc1OCCNCC(O)COc1cccc2[nH]c3ccccc3c12 (stereo not drawn) [Carvedilol],1.59,1.04,1.42,1.64,2.22,1.86
COc1cc2nc(N3CCN(C(=O)C4COc5ccccc5O4)CC3)nc(N)c2cc1OC (stereo not drawn) [Doxazosin],1.52,1.28,1.55,0.683,0.609,1.18
O=c1ncccn1[C@@H]1O[C@H](CO)[C@@H](O)[C@H]1O [Zebularine],1.2,1,0.895,0.816,0.887,0.492
CCN1C(=O)C=CC1=O [N-Ethylmaleimide (NEM)],3.6,1.27,1.23,1.58,0.6,1.06
Cc1ccccc1C(C(=O)NC1CCCCC1)N(C(=O)Cn1ccnc1C)c1cccc(F)c1 (stereo not drawn),1.02,1.06,1.01,1.52,0.839,1.59
CCCCC1=NC2(CCCC2)C(=O)N1Cc1ccc(-c2ccccc2S(=O)(=O)Nc2noc(C)c2C)c(COCC)c1,1.6,0.599,1.01,0.872,0.445,0.927
N#CC(c1ccnc(OCc2ccc(CN3CCOCC3)cc2)n1)c1nc2ccccc2s1 (stereo not drawn) [Bentamapimod],1.54,1.83,1.31,1.81,1.38,1.36
O=C1NS(=O)(=O)c2ccccc21 [Saccharin],1.09,0.449,0.729,0.738,0.461,0.73
O=C(c1cc(Cc2n[nH]c(=O)c3ccccc23)ccc1F)N1CCN(C(=O)C2CC2)CC1,1.56,1.23,0.958,1.7,1.21,1.11
CCN(CC)CCOC(=O)c1ccc(N)cc1 [Procaine HCl],0.661,0.741,0.744,0.877,0.478,0.916
Cc1nnc(NS(=O)(=O)c2ccc(N)cc2)s1 [Sulfamethizole],1.54,0.798,1.76,0.908,0.498,1.11
N=C1CCCN1Cc1[nH]c(=O)[nH]c(=O)c1Cl [Tipiracil hydrochloride],1.02,0.947,0.925,1.05,0.343,0.676
COc1cc2nc(N(C)CCCNC(=O)C3CCCO3)nc(N)c2cc1OC (stereo not drawn) [Alfuzosin HCl],0.985,0.664,0.632,0.744,0.675,0.907
C[C@]12CC[C@@H]3c4ccc(O)cc4CC[C@H]3[C@@H]1CC[C@@H]2OC(=O)CCC1CCCC1 [Estradiol Cypionate],1.29,1.56,1.4,1.23,0.84,1.34
COC(=O)N/N=C/c1c[n+]([O-])c2ccccc2[n+]1[O-] [Carbadox],0.912,0.99,0.837,1.23,1.04,1.46
NS(=O)(=O)c1cc(C(=O)O)c(NCc2ccco2)cc1Cl [Furosemide],1.62,0.823,1.83,1.25,0.788,0.747
Nc1nc(OCc2ccccc2)c2nc[nH]c2n1 [O6-Benzylguanine],1.02,0.825,0.926,1.41,0.548,0.833
O=S(=O)(c1ccccc1)N(CC(F)(F)F)c1ccc(C(O)(C(F)(F)F)C(F)(F)F)cc1,1.13,1.85,1.07,1.62,2.12,1.43
O=C1C(O)=C([C@H]2CC[C@H](c3ccc(Cl)cc3)CC2)C(=O)c2ccccc21 [Atovaquone],1.3,0.846,1.08,1.41,0.566,1.08
O=C(Nc1cccc(C2=NCCN2)c1)Nc1cccc(C2=NCCN2)c1 [Imidocarb dipropionate],1.26,1.66,1.76,1.4,1.23,1.75
NCCOB(c1ccccc1)c1ccccc1 [2-Aminoethyl Diphenylborinate (2-APB)],1.61,0.835,1,0.968,0.822,1.13
CCN(CC)Cc1cc(Nc2ccnc3cc(Cl)ccc23)ccc1O [Amodiaquine hydrochloride],2.94,2.7,1.67,3.45,2.69,2.51
CCCc1cc(=O)[nH]c(=S)[nH]1 [Propylthiouracil],0.782,1.25,2.02,1.4,0.77,1.77

# — the supplement of paper PMC10127200
